The values below come from the supplement of paper PMC10849652.

The full data set covers some 8,800 targets. This sample favours those with a hit. About 0.5% of all pairs of compound and target were hits. A number with no mark means an inactive call.

What all share (assay): log2 fold change, soluble protein after heating vs DMSO (PISA); higher = thermal stabilisation; K562 lysate, 10 uM; active = over 0.2 and 3.5 SD of the protein, either way, in both replicates (recomputed)
Compound in experiment [1]: Cc1cn(-c2cc(NC(=O)c3ccc(C)c(Nc4nccc(-c5cccnc5)n4)c3)cc(C(F)(F)F)c2)cn1 [nilotinib]
In outline:
(§1)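 The values are log-two fold changes in thermal stability compared with solvent controls and come from duplicates. They were obtained by TMTpro 16plex LC-MS/MS, with channel sums equalised, on the supernatant after 21,000xg for 90 min. That supernatant came from crude K562 extract at 1 mg/mL protein treated with 10 μM compound for 30 min, heated for 3 min across 48°C-58°C, pooled and brought to 0.5% NP-40 at 4°C.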

Compound in experiment [2]: Cc1nc(Nc2n[nH]c3c2CN(C(=O)N[C@H](CN(C)C)c2ccccc2)C3(C)C)c2sccc2n1
In outline:
as §1

Compound in experiment [3]: Cc1nc(Nc2ncc(C(=O)Nc3c(C)cccc3Cl)s2)cc(N2CCN(CCO)CC2)n1 [dasatinib]
The essentials:
as §1

Compound in experiment [4]: Cc1ncc(-c2ccnc(Nc3ccc(S(C)(=O)=O)cc3)n2)n1C(C)C
In outline: as §1

Compound in experiment [5]: Cn1cc(-c2ccc3c(c2)CCN3C(=O)Cc2cccc(C(F)(F)F)c2)c2c(N)ncnc21
The essentials:
as §1

Compound in experiment [6]: Cn1cc(CNCC2CCN(c3ncc(C(=O)NO)cn3)CC2)c2ccccc21 [quisinostat]
The essentials:
as §1

Compound in experiment [7]: Cn1cncc1[C@@](N)(c1ccc(Cl)cc1)c1ccc2c(c1)c(-c1cccc(Cl)c1)cc(=O)n2C [tipifarnib]
In outline: as §1

Compound in experiment [8]: NC(=O)Nc1cc(-c2cccc(F)c2)sc1C(=O)N[C@H]1CCCNC1
In outline: as §1

Compound in experiment [9]: NC(=O)c1cnc(N[C@@H]2CCCC[C@@H]2N)nc1Nc1cccc(-n2nccn2)c1
In outline: as §1

Compound in experiment [10]: NC1(c2ccc(-c3nc4ccn5c(=O)[nH]nc5c4cc3-c3ccccc3)cc2)CCC1
The essentials:
as §1

Compound in experiment [11]: NCC(=O)Nc1ccc(-n2nc(C(F)(F)F)cc2-c2ccc3c(ccc4ccccc43)c2)cc1
In outline: as §1

Compound in experiment [12]: O=C(CCCCCCC(=O)Nc1ccccc1)NO [vorinostat]
The essentials: as §1

Compound in experiment [13]: O=C(O)c1ccc2c(c1)nc(Nc1cccc(Cl)c1)c1ccncc12 [silmitasertib]
The essentials: as §1

Compound in experiment [14]: O=C1NC(=O)C(c2cnc3ccccn23)=C1c1cn2c3c(cc(F)cc13)CN(C(=O)N1CCCCC1)CC2
The essentials: as §1

Compound in experiment [15]: c1cn2cc(-c3ccc4cn[nH]c4c3)nc(Nc3ccc(N4CCOCC4)cc3)c2n1 [entospletinib]
The essentials: as §1

UniProt Q99574, sequence (Q99574 whole entry, looked up): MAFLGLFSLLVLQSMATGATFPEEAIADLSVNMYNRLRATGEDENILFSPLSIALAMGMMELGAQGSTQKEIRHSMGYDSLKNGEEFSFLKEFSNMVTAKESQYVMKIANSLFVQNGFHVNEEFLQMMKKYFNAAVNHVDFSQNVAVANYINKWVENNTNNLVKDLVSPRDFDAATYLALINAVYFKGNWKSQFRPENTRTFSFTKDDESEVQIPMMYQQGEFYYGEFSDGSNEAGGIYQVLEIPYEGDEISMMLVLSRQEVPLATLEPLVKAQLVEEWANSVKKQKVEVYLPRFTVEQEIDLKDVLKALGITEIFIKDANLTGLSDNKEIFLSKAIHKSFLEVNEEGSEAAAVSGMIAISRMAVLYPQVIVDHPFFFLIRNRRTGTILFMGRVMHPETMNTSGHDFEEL
UniProt Q9BWH6, sequence (Q9BWH6 whole entry, looked up): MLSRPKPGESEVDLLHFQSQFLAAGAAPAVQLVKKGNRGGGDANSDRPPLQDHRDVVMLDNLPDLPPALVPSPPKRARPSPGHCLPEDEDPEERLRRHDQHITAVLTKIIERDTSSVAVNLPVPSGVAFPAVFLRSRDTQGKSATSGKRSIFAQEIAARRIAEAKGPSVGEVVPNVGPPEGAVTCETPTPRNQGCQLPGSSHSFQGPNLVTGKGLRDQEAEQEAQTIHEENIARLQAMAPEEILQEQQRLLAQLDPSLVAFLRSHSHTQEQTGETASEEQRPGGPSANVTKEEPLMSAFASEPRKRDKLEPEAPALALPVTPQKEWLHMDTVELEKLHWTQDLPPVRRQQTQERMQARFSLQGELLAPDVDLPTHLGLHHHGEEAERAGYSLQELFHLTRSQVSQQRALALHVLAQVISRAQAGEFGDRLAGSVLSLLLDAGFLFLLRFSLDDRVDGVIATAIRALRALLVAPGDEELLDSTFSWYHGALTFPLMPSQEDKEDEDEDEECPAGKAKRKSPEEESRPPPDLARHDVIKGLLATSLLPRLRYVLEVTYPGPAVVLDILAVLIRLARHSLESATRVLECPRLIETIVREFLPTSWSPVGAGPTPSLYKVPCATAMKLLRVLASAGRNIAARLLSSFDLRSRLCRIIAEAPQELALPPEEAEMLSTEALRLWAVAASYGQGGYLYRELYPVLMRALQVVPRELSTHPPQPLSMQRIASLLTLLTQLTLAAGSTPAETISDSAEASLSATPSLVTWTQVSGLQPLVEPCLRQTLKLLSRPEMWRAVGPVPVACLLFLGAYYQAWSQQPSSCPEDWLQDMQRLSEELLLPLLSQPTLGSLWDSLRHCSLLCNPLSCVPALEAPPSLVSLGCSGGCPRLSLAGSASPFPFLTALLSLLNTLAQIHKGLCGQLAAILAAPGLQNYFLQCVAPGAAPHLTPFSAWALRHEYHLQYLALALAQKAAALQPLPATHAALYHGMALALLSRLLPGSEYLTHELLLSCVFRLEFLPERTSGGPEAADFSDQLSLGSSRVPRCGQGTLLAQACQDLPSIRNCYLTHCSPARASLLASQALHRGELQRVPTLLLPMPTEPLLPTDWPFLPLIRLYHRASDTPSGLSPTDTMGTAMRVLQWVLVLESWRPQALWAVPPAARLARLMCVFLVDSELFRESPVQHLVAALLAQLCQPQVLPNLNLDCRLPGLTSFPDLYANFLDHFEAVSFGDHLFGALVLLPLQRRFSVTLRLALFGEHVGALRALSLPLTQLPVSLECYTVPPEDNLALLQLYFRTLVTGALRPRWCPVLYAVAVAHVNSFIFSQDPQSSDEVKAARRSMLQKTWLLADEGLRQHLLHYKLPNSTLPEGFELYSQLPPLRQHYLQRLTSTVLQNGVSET
UniProt Q9P0P0, sequence (Q9P0P0 whole entry, looked up): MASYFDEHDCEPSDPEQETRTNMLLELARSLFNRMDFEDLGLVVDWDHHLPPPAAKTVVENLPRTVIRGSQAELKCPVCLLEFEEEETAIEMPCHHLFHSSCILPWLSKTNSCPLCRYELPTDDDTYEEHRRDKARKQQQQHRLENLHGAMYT
UniProt Q9Y4B4, sequence (Q9Y4B4 whole entry, looked up): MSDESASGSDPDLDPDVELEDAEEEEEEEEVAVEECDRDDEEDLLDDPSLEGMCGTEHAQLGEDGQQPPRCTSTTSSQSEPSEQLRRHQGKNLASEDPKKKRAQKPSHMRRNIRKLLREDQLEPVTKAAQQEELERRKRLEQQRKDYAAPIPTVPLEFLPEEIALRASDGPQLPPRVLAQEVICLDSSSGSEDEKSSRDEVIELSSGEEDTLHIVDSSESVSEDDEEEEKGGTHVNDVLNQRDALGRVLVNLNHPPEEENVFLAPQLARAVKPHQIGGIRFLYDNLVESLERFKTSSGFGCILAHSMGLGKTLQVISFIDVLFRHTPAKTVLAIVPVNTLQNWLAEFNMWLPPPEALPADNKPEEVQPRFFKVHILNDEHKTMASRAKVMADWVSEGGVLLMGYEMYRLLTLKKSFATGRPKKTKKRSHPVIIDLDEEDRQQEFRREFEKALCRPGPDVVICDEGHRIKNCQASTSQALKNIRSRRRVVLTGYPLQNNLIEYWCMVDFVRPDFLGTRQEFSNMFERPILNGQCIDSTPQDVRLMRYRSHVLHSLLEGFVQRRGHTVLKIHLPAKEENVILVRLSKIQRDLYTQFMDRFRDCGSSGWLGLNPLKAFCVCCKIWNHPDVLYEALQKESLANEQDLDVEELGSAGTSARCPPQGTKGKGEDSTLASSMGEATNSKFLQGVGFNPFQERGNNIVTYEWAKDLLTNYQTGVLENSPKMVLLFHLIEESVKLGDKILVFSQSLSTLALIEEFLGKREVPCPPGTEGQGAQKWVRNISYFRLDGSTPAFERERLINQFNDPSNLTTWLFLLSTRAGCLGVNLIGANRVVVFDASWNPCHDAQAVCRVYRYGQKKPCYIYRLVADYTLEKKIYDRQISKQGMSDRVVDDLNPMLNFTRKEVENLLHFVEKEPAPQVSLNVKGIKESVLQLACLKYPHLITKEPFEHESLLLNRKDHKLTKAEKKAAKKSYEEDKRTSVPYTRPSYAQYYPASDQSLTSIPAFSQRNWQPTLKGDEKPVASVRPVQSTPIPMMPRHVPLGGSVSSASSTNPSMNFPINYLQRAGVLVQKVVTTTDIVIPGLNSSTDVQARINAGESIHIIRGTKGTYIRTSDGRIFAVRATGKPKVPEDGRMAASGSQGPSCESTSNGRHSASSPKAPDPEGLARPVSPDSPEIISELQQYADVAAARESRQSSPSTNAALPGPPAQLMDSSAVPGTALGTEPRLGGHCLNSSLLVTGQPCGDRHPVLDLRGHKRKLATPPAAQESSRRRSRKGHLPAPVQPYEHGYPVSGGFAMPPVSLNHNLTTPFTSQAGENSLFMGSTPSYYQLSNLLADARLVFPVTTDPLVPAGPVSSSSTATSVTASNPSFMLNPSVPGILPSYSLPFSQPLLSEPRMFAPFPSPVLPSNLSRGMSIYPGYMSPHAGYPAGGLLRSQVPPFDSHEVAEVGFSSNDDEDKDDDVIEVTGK
UniProt O75880, sequence (O75880 whole entry, looked up): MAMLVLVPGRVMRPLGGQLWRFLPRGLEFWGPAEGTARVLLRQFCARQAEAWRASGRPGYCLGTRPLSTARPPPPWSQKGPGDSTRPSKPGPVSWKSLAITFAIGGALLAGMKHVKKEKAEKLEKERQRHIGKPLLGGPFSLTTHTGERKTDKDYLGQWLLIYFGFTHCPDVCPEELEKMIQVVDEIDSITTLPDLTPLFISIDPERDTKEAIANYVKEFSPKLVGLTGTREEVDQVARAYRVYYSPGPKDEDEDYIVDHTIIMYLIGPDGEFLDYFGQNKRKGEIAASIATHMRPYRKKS
UniProt P11233, sequence (P11233 whole entry, looked up): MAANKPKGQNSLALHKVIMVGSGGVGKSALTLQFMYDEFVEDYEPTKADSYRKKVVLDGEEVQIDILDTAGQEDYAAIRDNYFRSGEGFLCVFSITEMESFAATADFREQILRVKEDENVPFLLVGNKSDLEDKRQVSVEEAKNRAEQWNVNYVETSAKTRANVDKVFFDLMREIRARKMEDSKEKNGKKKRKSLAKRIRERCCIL
UniProt Q7Z6M1, sequence (Q7Z6M1 whole entry, looked up): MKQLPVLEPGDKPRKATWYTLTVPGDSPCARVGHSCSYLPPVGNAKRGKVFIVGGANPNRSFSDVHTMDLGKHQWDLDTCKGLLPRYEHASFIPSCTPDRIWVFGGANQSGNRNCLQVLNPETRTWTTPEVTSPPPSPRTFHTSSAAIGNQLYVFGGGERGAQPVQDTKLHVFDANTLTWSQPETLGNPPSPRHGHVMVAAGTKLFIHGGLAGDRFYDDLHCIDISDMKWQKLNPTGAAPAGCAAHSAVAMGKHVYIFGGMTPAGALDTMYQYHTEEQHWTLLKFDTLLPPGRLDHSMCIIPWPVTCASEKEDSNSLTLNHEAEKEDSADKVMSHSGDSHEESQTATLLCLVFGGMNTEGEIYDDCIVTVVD
UniProt Q96DM3, sequence (Q96DM3 whole entry, looked up): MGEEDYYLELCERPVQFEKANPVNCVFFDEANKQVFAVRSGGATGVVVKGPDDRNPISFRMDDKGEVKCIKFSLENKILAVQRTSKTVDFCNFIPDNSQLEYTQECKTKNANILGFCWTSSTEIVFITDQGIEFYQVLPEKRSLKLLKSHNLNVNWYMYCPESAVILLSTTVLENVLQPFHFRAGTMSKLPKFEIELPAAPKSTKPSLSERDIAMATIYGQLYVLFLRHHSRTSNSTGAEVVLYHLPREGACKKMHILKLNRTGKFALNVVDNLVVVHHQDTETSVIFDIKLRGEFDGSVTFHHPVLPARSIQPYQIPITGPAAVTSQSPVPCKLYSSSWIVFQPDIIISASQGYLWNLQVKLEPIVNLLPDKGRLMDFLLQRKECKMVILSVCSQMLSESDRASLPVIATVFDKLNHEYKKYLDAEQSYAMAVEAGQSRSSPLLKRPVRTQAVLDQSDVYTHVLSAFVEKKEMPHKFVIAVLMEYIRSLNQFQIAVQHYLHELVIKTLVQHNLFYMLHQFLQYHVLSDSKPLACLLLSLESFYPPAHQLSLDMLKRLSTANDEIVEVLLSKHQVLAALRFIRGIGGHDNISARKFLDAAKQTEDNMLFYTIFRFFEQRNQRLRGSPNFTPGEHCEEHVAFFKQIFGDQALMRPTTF

Consider SERPINI1 (UniProt Q99574), for which the log2 fold change in experiment [1] was -0.04; in [2], -0.013; in experiment [3], 0.038; in [4], -0.034; in [5], -0.013; in experiment [6], 0.035. In addition, the log2 fold change in experiment [7] was 0.036; in [8], 0.003; in experiment [9], 0.009; in experiment [10] it was -0.015; in experiment [11], -0.04; in [12], 0.124. For the same target, the log2 fold change is -0.021 in experiment [13], -0.003 in [14] and -0.016 in experiment [15].
For the target RABEPK (UniProt Q7Z6M1), the log2 fold change was -0.003 in experiment [1]; 0.005 in experiment [2]; 0.005 in experiment [3]; -0.01 in [4]; 0.012 in experiment [5]; 0.004 in [6]. Besides, the log2 fold change in experiment [7] was 0.007; in [8], -0.018; in experiment [9], 0.013; in experiment [10] it was 0.002; in experiment [11], 0.008; in experiment [12], -0.441 (active). In addition, the log2 fold change in [13] is 0.032; in [14], 0.014; in experiment [15], 0.009.
Take RMC1 (UniProt Q96DM3): the log2 fold change in experiment [1] is 0.027; in [2] it was 0.005; in [3], 0.008; in experiment [4] it was -0.002; in experiment [5], 0.003; in experiment [6], -0.02. In addition, the log2 fold change in experiment [7] is -0.057; in [8], 0.035; in experiment [9], -0.007; in experiment [10], 0.036; in experiment [11] it was 0.008; in experiment [12], -0.391 (active). The log2 fold change in experiment [13] was 0.017; in [14] it was -0.013; in experiment [15], 0.037.
As for RIC1 (UniProt Q4ADV7), the log2 fold change is -0.069 in experiment [1]; 0.033 in experiment [2]; 0.001 in experiment [3]; 0.086 in experiment [4]; 0.008 in experiment [5]; -0.169 in experiment [6]. The log2 fold change in [7] is 0.085; in [8], 0.097; in experiment [9], -0.085; in experiment [10] it was 0.002; in experiment [11], -0.053; in [12], -0.193. In addition, the log2 fold change is 0.057 in [13], -0.06 in experiment [14] and 0.045 in experiment [15].
On to RARS (UniProt P54136), for which the log2 fold change in experiment [1] is 0.004; in [2], 0; in experiment [3], -0.074; in [4], -0.017; in experiment [5] it was 0.038; in experiment [6] it was -0.017. Moreover, the log2 fold change was 0.006 in experiment [7]; 0.049 in experiment [8]; 0.015 in [9]; -0.023 in experiment [10]; -0.004 in experiment [11]; -0.309 (active) in experiment [12]. Besides, the log2 fold change is 0.056 in experiment [13], -0.009 in [14] and 0.024 in experiment [15].
Regarding RALA (UniProt P11233), the log2 fold change in [1] was -0.04; in [2], -0.001; in experiment [3] it was 0.017; in experiment [4] it was -0.04; in experiment [5], -0.018; in experiment [6] it was 0.004. For the same target, the log2 fold change in [7] was -0.041; in experiment [8], 0.033; in experiment [9], 0.038; in experiment [10], -0.003; in experiment [11], 0.031; in experiment [12] it was 0.129. Also, the figures for the log2 fold change in experiment [13], in experiment [14] and in experiment [15] were -0.062, 0 and -0.006, respectively.
Turning to RNF181 (UniProt Q9P0P0), the log2 fold change in experiment [1] is 0.023; in experiment [2], 0.027; in experiment [3], 0.013; in [4], 0.007; in experiment [5] it was -0.004; in experiment [6], -0.027. The log2 fold change in [7] was -0.03; in experiment [8], 0.006; in [9], -0.01; in [10], -0.023; in [11] it was -0.014; in [12], 0.101. Besides, the log2 fold change was -0.019 in experiment [13], -0.023 in [14] and -0.24 (active) in [15].
On to SCO1 (UniProt O75880), for which the log2 fold change in experiment [1] was 0.046; in [2], 0.029; in experiment [3], 0.001; in experiment [4], -0.095; in experiment [5], 0; in [6], -0.13. In addition, the log2 fold change in experiment [7] was -0.108; in [8], -0.033; in experiment [9] it was 0.029; in experiment [10], 0.001; in [11] it was 0.022; in experiment [12], 0.149. Moreover, the log2 fold change is -0.067 in [13], -0.052 in [14] and 0 in [15].
For RAD54L2 (UniProt Q9Y4B4), the log2 fold change was -0.037 in [1]; -0.03 in [2]; -0.053 in [3]; -0.047 in experiment [4]; -0.15 in experiment [5]; -0.009 in experiment [6]. Moreover, the log2 fold change in experiment [7] was -0.105; in experiment [8], -0.013; in [9] it was 0.035; in experiment [10], -0.091; in [11], 0.119; in experiment [12] it was -0.487 (active). Besides, the log2 fold change in [13] is 0.04; in [14] it was 0.01; in experiment [15] it was 0.014.
With RPAP1 (UniProt Q9BWH6), the log2 fold change in [1] was -0.002; in [2] it was 0.014; in [3] it was -0.027; in experiment [4] it was -0.01; in experiment [5] it was 0.032; in experiment [6], -0.02. Moreover, the log2 fold change was -0.01 in experiment [7]; 0.013 in experiment [8]; 0.029 in experiment [9]; 0.004 in [10]; 0.006 in experiment [11]; -0.232 (active) in experiment [12]. In addition, the figures for the log2 fold change in [13], in experiment [14] and in experiment [15] were 0, 0.015 and -0.025, respectively.
